U2OS ROS induce = cancer cell ROS induction; ROS induction (% of piperlongumine), % at 10 µM; U2OS ROS induction, H2DCF-DA fluorescence; hit rate 2% among 46,000; in the data active = ROS induction above about 79%, passing the limit was not always enough;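 note: 0% = DMSO vehicle median and 100% = reference compound median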
The depositor's hits bear a star. This excerpt belongs to a sample that is enriched for hits.

For CN(Cc1ccccc1)C(=O)c1noc2c1COc1ccccc1-2 the results were U2OS ROS induce -7.2.
For COCCOC(=O)N1C(=O)[C@@]2(c3ccccc31)[C@H](c1ccccc1OCCO)N1[C@H](c3ccccc3)[C@H](c3ccccc3)OC(=O)[C@H]1[C@@H]2C(=O)N1CCc2cc(OC)c(OC)cc2C1 the results were U2OS ROS induce 213.6*.
`C[C@@H]1CN([C@H](C)CO)C(=O)Cc2cc(NS(=O)(=O)c3ccccc3)ccc2O[C@H]1CN(C)Cc1ccc(C(F)(F)F)cc1` gave U2OS ROS induce 216.7*.
For N#CCN(CC#N)C(=O)c1ccc(C(=O)N(CC#N)CC#N)cc1 the results were U2OS ROS induce 5.4.
COc1ccc(NC(=O)N(C)C[C@H]2Oc3ccc(NC(=O)Cc4cn(C)c5ccccc45)cc3C(=O)N([C@@H](C)CO)C[C@@H]2C)cc1 was read as U2OS ROS induce -6.0.
C/C(=N\O)c1cc(-c2ccccc2)c(C(F)(F)F)s1 was read as U2OS ROS induce -0.3.
Screening Cc1ccccc1OCC(=O)Nc1ccc(NC(=O)c2cccs2)cc1 returned U2OS ROS induce 6.4.
`COc1ccc(OCC(=O)N2c3ccccc3C(C)(c3ccccc3)CC2(C)C)cc1` (configuration not stated) gave U2OS ROS induce -4.2.
Screening COC(=O)C1=C(C)NC(=S)NC1c1cn(-c2ccccc2)nc1-c1cccs1 (configuration not stated) returned U2OS ROS induce 19.8.
`O=c1[nH]c(=S)c2c(n1Cc1ccco1)CCC2` gave U2OS ROS induce -11.3.
COc1ccc(NC(=S)NCC2CCCO2)cc1 (configuration not stated) was read as U2OS ROS induce -9.9.
C[C@H](CO)N1C[C@H](C)[C@H](CN(C)C)Oc2ncc(-c3cc4ccccc4o3)cc2C1=O was read as U2OS ROS induce 4.3.
For CCc1nc2sc3c(NCCc4ccccc4)ncnc3c2c2c1CCCC2 the results were U2OS ROS induce -4.5.
Screening CCS(=O)CCSc1nc(-c2ccc(C)cc2)cc(-c2ccccc2)c1C#N (configuration not stated) returned U2OS ROS induce -7.9.
`Cc1cccc(-c2nc3ccccc3n2CCC(C)C)c1` gave U2OS ROS induce 21.6.
For CN1CCN(c2ccc(CNS(=O)(=O)c3ccc4c(c3)CCO4)cc2)CC1 the results were U2OS ROS induce 16.8.
Screening O=C(NC1CC1)c1ccccc1SCc1ccc(F)cc1 returned U2OS ROS induce -3.0.
Nn1c(Cc2ccccc2)nc2sc3c(c2c1=O)CCCC3 was read as U2OS ROS induce 0.2.
`FC(F)(F)c1cccc(Nc2ncnc3sc4c(c23)CCC4)c1` gave U2OS ROS induce 115.9*.
`C[C@H]1CN([C@@H](C)CO)C(=O)c2cccc(NC(=O)Nc3ccc(C(F)(F)F)cc3)c2O[C@@H]1CN(C)Cc1ccc(Oc2ccccc2)cc1` gave U2OS ROS induce -1.1.
`C[C@@H]1CN([C@H](C)CO)C(=O)Cc2cc(NC(=O)CCN3CCOCC3)ccc2O[C@@H]1CN(C)C` gave U2OS ROS induce 125.6*.
C[C@@H]1CCCCO[C@H](CN(C)S(C)(=O)=O)[C@@H](C)CN([C@H](C)CO)C(=O)c2cc(NC(=O)Cc3ccccc3)ccc2O1 was read as U2OS ROS induce 5.2.
COc1cccc(S(=O)(=O)N(C)C[C@@H]2Oc3ncc(C#Cc4ccc(OC)c(OC)c4)cc3C(=O)N([C@H](C)CO)C[C@@H]2C)c1 was read as U2OS ROS induce 47.3.
Screening CC(C)(C)c1cc(C(C)(C)C)n(-c2ccc(NC(=O)COCC(=O)O)cc2)n1 returned U2OS ROS induce -4.5.
For CNC(=O)c1ccc(OC(C)=O)cc1 the results were U2OS ROS induce -5.8.
CC1NC(=O)C(C#N)=C(SCc2ccccc2)S1 (configuration not stated) was read as U2OS ROS induce 93.3*.
Screening COc1ccccc1NC(=S)N(Cc1ccccc1)Cc1cccn1Cc1ccc(F)cc1Cl returned U2OS ROS induce 42.2.
COc1ccc(CN(C)C[C@@H]2Oc3ccc(NC(=O)Cc4cn(C)c5ccccc45)cc3C(=O)N([C@@H](C)CO)C[C@H]2C)cc1 was read as U2OS ROS induce 32.0.
`O=C(NCC1COc2ccccc2O1)c1cc2c(s1)-c1ccccc1OC2` (configuration not stated) gave U2OS ROS induce 1.5.
`COc1ccc(NC(=O)N(C)C[C@@H]2Oc3ncc(-c4cccc(C(F)(F)F)c4)cc3C(=O)N([C@H](C)CO)C[C@@H]2C)cc1` gave U2OS ROS induce 32.4.
O=C(CSc1nc2ccccc2c2nc3ccccc3n12)NCCc1ccccc1 was read as U2OS ROS induce 53.3.
`Nc1nnnn1CC(=O)N(Cc1ccco1)C1(C(=O)Nc2ccccc2)CCCCC1` gave U2OS ROS induce -1.9.
Cc1cccn2c(=O)c3cc(C(=O)N4CCN(C)CC4)c(=N)n(Cc4cccnc4)c3nc12 was read as U2OS ROS induce 14.9.
Screening Cc1cc(C(=O)Nc2cccc3c2O[C@H](CN(C)Cc2ccc(Oc4ccccc4)cc2)[C@H](C)CN([C@@H](C)CO)C3=O)n(C)n1 returned U2OS ROS induce 20.9.
O=c1oc2ccccc2n1CCn1c2ccccc2c2nc3ccccc3nc21 was read as U2OS ROS induce 33.4.
Screening CC(C)C(C(=O)O)N1C(=O)/C(=C/c2ccccc2)SC1=S (configuration not stated) returned U2OS ROS induce -4.3.
C[C@H](CO)N1C[C@H](C)[C@H](CN(C)Cc2ccc(-c3ccccc3)cc2)Oc2ccc(NS(=O)(=O)c3cccs3)cc2CC1=O was read as U2OS ROS induce 78.4*.
For C[C@H]1CN([C@@H](C)CO)C(=O)c2cccc(NC(=O)Nc3ccc(F)cc3)c2O[C@H]1CN(C)Cc1ccc2c(c1)OCO2 the results were U2OS ROS induce 2.0.
Screening C[C@@H]1CCCCO[C@@H](CN(C)C(=O)Nc2ccccc2)[C@@H](C)CN([C@H](C)CO)C(=O)c2cc(NC(=O)Cc3ccccc3)ccc2O1 returned U2OS ROS induce 2.8.
C[C@H]1CN([C@@H](C)CO)C(=O)Cc2cc(NS(=O)(=O)c3ccc(F)cc3)ccc2O[C@@H]1CN(C)Cc1ccc(C(F)(F)F)cc1 was read as U2OS ROS induce 146.3*.
`O=C(/C=C/c1ccccc1)Nc1ccc(N2CCN(c3ccc(C(F)(F)F)cn3)CC2)nc1` gave U2OS ROS induce -1.7.
`COc1ccc(S(=O)(=O)Nc2ccc3c(c2)C(=O)N([C@@H](C)CO)C[C@@H](C)[C@@H](CN(C)Cc2ccc(-c4ccccc4)cc2)O3)cc1` gave U2OS ROS induce 20.9.
`C(=Nc1ccc(N2CCOCC2)cc1)c1ccc(Sc2nc3ccccc3[nH]2)o1` gave U2OS ROS induce -4.0.
`CNC(=O)/C(=C\c1ccc2c(c1)OCO2)NC(=O)c1ccco1` gave U2OS ROS induce -1.4.
For Cc1ccc(S(=O)(=O)Nc2ccc3c(c2)C(=O)N([C@@H](C)CO)C[C@H](C)[C@@H](CN(C)Cc2ccc(Oc4ccccc4)cc2)O3)cc1 the results were U2OS ROS induce 109.9*.
For Cc1cc2nc(NC3=NC(O)C=C(CSc4nc5ccccc5[nH]4)N3)nc(C)c2cc1C (configuration not stated) the results were U2OS ROS induce -0.4.
Screening CCOC(=O)c1cnc2ccc(OCC)cc2c1N1CCN(c2ccccc2)CC1 returned U2OS ROS induce 127.7*.
`COc1ccccc1N(CC(=O)Nc1ccccc1)S(C)(=O)=O` gave U2OS ROS induce -11.0.
COc1ccc(OC)c(C2c3cccn3CCN2C(=S)NC(C)(C)C)c1 (configuration not stated) was read as U2OS ROS induce 2.7.
Cc1nc(SCC(=O)c2cccs2)c2c3c(sc2n1)CCCC3 was read as U2OS ROS induce 30.9.
`C[C@@H]1CN([C@H](C)CO)C(=O)Cc2cc(NC(=O)Nc3ccccc3)ccc2O[C@H]1CN(C)S(=O)(=O)c1cn(C)cn1` gave U2OS ROS induce -10.8.
For Cc1cc(-c2c(C(=O)Sc3ccccc3)c(C)nn2-c2ccccc2)no1 the results were U2OS ROS induce 55.8.
For CC(=O)Oc1ccc2occ(C(=O)CCN(C)C)c2c1 the results were U2OS ROS induce 98.4*.

Screening data (PubChem)
